# Screening results deposited in PubChem by Sanford-Burnham Center for Chemical Genomics.
# In the library only some 3% were active in any assay of this set; here they are far more common.
# SENP7 inh = SENP7 protease inhibition; Q9BQF6; recombinant SENP7, Z-RLRGG-aminoluciferin luminescence, 40 min; inhibition, % at 5 µM; 1.5% of 330,000 active;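 active means inhibition above about 50% at the single test dose, limit read from the data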;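 further: plate controls were DMSO with enzyme for no effect and no enzyme buffer wells for full effect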
# Target sequence (Q9BQF6 706-1050 limits assumed): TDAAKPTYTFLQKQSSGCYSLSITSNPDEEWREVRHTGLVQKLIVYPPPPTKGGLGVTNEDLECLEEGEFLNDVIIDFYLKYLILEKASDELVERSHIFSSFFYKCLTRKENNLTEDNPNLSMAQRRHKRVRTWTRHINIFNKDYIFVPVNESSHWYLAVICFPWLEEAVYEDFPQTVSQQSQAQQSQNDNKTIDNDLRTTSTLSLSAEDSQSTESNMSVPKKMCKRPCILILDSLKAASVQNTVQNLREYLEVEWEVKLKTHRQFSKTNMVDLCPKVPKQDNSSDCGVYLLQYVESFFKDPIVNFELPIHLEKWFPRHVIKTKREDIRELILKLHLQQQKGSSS
# SENP8 block-1 = SENP8 protease inhibition | Q96LD8 | inhibition, % at 10 µM | 1.2% of 330,000 active | purified SENP8, Z-RLRGG-aminoluciferin cleavage, luminescence; in the data active means inhibition above about 50%
# Target sequence (Q96LD8 whole entry, looked up): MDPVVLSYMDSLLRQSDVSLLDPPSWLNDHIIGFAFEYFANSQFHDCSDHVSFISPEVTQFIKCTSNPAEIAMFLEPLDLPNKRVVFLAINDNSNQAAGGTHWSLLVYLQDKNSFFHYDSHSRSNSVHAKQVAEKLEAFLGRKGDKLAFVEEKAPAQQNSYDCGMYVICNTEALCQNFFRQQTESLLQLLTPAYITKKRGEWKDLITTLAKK
# SENP8 block-2 = inhibitors of human SENP8 protease | Q96LD8 | recombinant SENP8, Nedd8 substrate fluorescence | inhibition, % at 20 µM | 0.64% of 360,000 active | AID 602440; in the data active means inhibition mostly above about 40%, no sharp cut-off; inactive means mostly below about 27%
# SENP6 block = blocks the human protease SENP6; Recombinant SENP6 catalytic domain, aminoluciferin luminescence; 1.8% of 330,000 active; inhibition, % at 10 µM; Q9GZR1;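 active means inhibition above about 50% at the single tested dose, limit read from the data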;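 further: plate controls were DMSO wells with enzyme for no effect and DMSO wells lacking enzyme for full effect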
# C8 TRAIL sens = sensitizes caspase-8 expressing cells to TRAIL. NB7+C8 cells + TRAIL, ATPlite viability luminescence. inhibition (viability loss, TRAIL sensitization), % at 10 µM. 1% of 360,000 active;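 active means compounds causing at least 50% loss of cell viability in the single-dose screen, relative to plate controls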
# PPC-1+TRAIL kill = PPC-1 cancer cell killing with TRAIL present; PPC-1 cells + TRAIL, ATPLite viability luminescence; cell killing (% activity), % at 4 µM or 5 µM; 0.41% of 220,000 active; AID 1443;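 active means cell killing above 50% in the first pass at 4 µM, then a duplicate retest at 5 µM averaging 50% or more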;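 further: plate controls were cells with TRAIL plus DMSO for no effect and medium-only wells lacking cells for full effect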
# Starred values were filed as active, the others as inactive; / = no result shown.
SMILES,SENP7 inh,SENP8 block-1,SENP8 block-2,SENP6 block,C8 TRAIL sens,PPC-1+TRAIL kill
CS(=O)(=O)c1nc(-c2ccc(Br)cc2)cc(-c2ccccc2)c1C#N,-1.1,-8.8,-89.4,-38.0,88.4*,31.4
O=C(O)c1ccccc1Nc1ccccc1,-9.7,-1.1,-2.1,-10.1,7.0,/
Cc1cc(-c2ccccc2)nc(N/N=C/c2ccc(O)cc2)n1,3.5,0.4,-8.2,-0.8,76.7*,/
O=C(NC1=NCCS1)c1cccs1,6.7,0.8,15.4,-10.4,44.9*,-0.3
CCCCC(=O)Nc1ccc(C2C(=O)c3ccccc3C2=O)cc1,-7.3,3.4,8.2,20.1,48.4*,/
O=C(/C=C/c1ccc2c(c1)OCO2)Nc1nncs1,83.8*,40.8,-427.1,59.7*,44.2,35.6
COc1ccc(/C=C/c2nc3ccccc3n2Cc2ccccc2OC)cc1,-3.2,-8.9,-414.5,0.3,77.6*,35.1
NC(=O)C1(Nc2ccc(C(=O)O)cc2)CCCC1,/,/,7.8,/,-14.6,/
CCOC(=O)N1CCC(Nc2c(NCCCOC)c(=O)c2=O)CC1,-1.3,-7.7,18.5,23.0,-2.5,22.4
O=c1[nH]c(Cc2cccc(C(F)(F)F)c2)nc2ccccc12,-4.8,2.2,13.3,5.5,-4.7,/
O=C(/C=C/[C@H]1O[C@@H](n2cnc3c(NC(=O)c4ccccc4)ncnc32)[C@H](O)[C@@H]1O)NCc1cccc2ccccc12,/,/,28.2,/,36.5,/
CC(C(=O)Nc1ccc(F)c(F)c1F)N(C)Cc1cccs1 (stereo unspecified),-8.4,4.2,5.6,-10.9,-6.3,/
Cc1[nH]n(-c2ccccc2)c(=O)c1N=Nc1nccs1,35.2,14.8,56.0*,39.6,14.0,-0.6
O=C(CC(=O)c1c(F)cccc1Cl)c1ccccc1O,-13.8,-4.3,-75.8,-10.2,10.1,/
O=C1NC[C@H](Cc2ccccc2)N(CC2CCN(CCCC3CCCC3)CC2)C1=O,/,/,8.6,/,5.1,/
O=c1c2ccccc2sc2ccc(NCCCN3CCOCC3)cc12,12.9,4.9,-3.5,15.3,10.4,/
COc1cc(NC(=O)COC(=O)c2ccccc2SCC(=O)N2CCCC2)cc(OC)c1,-2.0,-7.8,-35.3,-3.4,-17.2,/
Cc1nc(NCCOc2ccccc2)sc1C(=O)Nc1ccccc1,84.0*,62.6*,3.4,75.9*,-20.6,-1.6
C=C1C(=O)OC2C=C(CO)C3OC3C3OC3(C)CC(OC(=O)/C(=C/C)COC(C)=O)C12 (stereo unspecified),/,/,6.3,/,63.4*,/
COc1cccc(-c2noc(-c3ccc(Br)o3)n2)c1,72.6*,56.8*,12.7,1.7,15.8,20.0
Cc1cc(C)c(C)c(S(=O)(=O)N2CCN(c3ncnc4ccccc34)CC2)c1C,7.2,-2.6,-222.0,-4.0,54.8*,/
C#CCSc1nnc(-c2cc3c(C(F)(F)F)nn(C)c3s2)n1C,-5.6,-8.2,-3.3,-9.1,89.4*,-6.2
CCc1ccc(/C=C2\SC(=S)N(CCCC(=O)NCCCN3CCOCC3)C2=O)cc1,/,/,18.5,/,75.5*,/
CC1CC(=O)c2c(cc3c(-c4c(O)cc(O)c5c(O)c6c(cc45)OC(C)CC6=O)c(O)cc(O)c3c2O)O1 (stereo unspecified),25.8,22.1,71.2*,41.0,87.8*,14.3
Cc1ccc(/C(N)=N/OC(=O)c2cc(-c3ccccc3)nc3ccccc23)cc1,-0.1,2.4,22.1,7.1,81.4*,-17.2
SMILES,SENP7 inh,SENP8 block-1,SENP8 block-2,SENP6 block,C8 TRAIL sens,PPC-1+TRAIL kill
CSc1nc(Cl)c(Br)c(Nc2c[nH]c(=O)[nH]c2=O)n1,/,/,11.2,/,2.9,/
COc1ccccc1C(=O)O/N=C(\N)c1ccc(Cl)cc1,24.2,12.8,0.3,-1.0,26.9,22.6
Cc1ccc(NC(=O)Nc2ccc3c(c2)OCO3)cc1F,41.7,-14.6,3.0,-1.4,27.9,/
O=C(Nc1cccc(C(F)(F)F)c1)C1=CC=CN2CCS(=O)(=O)N=C12,-10.2,-0.2,-152.3,-3.2,2.7,/
Cc1[nH]n(-c2ccccc2)c(=O)c1N=Nc1ccc2c(c1)OCO2,2.1,2.5,46.0*,-6.3,2.3,12.9
CC1=NC(=O)C(N=Nc2ccccc2C(=O)O)N1c1ccccc1 (stereo unspecified),3.6,-2.4,48.0*,-6.6,4.6,0.1
Fc1ccc(-c2nc(-c3cccs3)no2)cc1,94.2*,86.4*,14.7,94.8*,1.5,-2.6
CC(=O)Oc1cc2cccc(OC(C)=O)c(=O)c2c(OC(C)=O)c1OC(C)=O,-5.3,0.9,44.5*,16.6,32.5,14.7
C(=N\Nc1nncc2ccccc12)/c1ccccn1,20.4,23.4,28.7,43.7,81.3*,/
CC(=O)Oc1oc(-c2ccccc2)nc1C=Nc1ccccc1,-6.1,1.8,13.3,2.9,-10.8,11.3
Cc1nc(=S)c2c([nH]1)-c1ccccc1CC21CCCCC1,-6.9,1.6,19.9,-7.6,79.8*,4.1
CCn1c(C)nc2cc(C(=O)N/N=C/c3cccc(O)c3O)ccc21,0.7,-6.4,0.7,-17.5,51.7*,17.4
O=[N+]([O-])c1ccc(-c2nc(=S)c3c(o2)CCCC3)cc1,-0.3,-7.6,7.7,-0.2,-4.8,20.0
CC(C)=C(NC(=O)c1ccccc1Cl)C(=O)NCCc1nc2ccccc2[nH]1,/,/,13.1,/,-3.2,/
C/C(=N\NC(=O)c1cc(Cl)ccc1O)c1ccc(Br)s1,48.7,74.0*,-167.9,79.0*,35.6,20.0
CCOC(=O)NC(=O)/C(C#N)=N\Nc1ccc(Cl)cc1,-9.4,-3.5,43.4*,-7.8,-3.4,2.4
Cc1ccc(C(=O)O/N=C(\N)c2ccc(Br)cc2)cc1C,4.4,-14.3,3.7,-8.0,85.9*,42.5
O=C(NC1CCCCC1)C(C1CC1)N1CCc2ccccc2C1 (stereo unspecified),/,/,29.8,/,-0.1,/
COc1cc(C(=O)Nc2ccc3nc4n(c(=O)c3c2)CCCC4)ccc1Br,1.8,5.9,14.0,13.8,6.7,/
CCC1=NN(C(=O)c2cccc(Br)c2)C(O)(c2ccc(Br)cc2)C1 (stereo unspecified),5.6,-5.1,19.9,-0.1,49.4*,-8.7
Cn1c(=O)c(/C=C/c2ccccc2)nc2ccccc21,-2.1,14.4,-377.7,9.4,30.0,6.1
COc1cc(Nc2nc3c(N)cc(C(F)(F)F)cc3nc2-c2ccccc2)cc(OC)c1OC,/,/,13.9,/,6.5,/
Cc1ccc([C@H]2C[C@@H](n3cc(COC(=O)c4ccccc4)nn3)[C@H](O)CN2C(=O)c2cccs2)cc1,/,/,7.3,/,26.1,/
Cc1ccccc1[C@H](NC1c2ccccc2C=Cc2ccccc21)P(=O)(c1ccccc1)c1ccccc1,/,/,-4.7,/,21.6,/
COc1ccc(C(=O)c2c[nH]c3ccccc23)cc1,30.7,13.8,15.8,31.5,48.1*,36.6
